# The whole screen tested about 360,000 compounds, of which about 7,300 (2%) were called active. The sample as a whole holds a higher share of actives than the screen did. Unmarked numbers belong to inactive results. Rule as the data show it: active = inhibition above about 50%; inactive = the rest.
# Experiment: blockers of TWEAK-induced Fn14 reporter activity – luciferase reporter cells, uHTS, primary screen (AID 1159606)
# Details: TWEAK-stimulated Fn14 reporter cells, luciferase luminescence, 8 h; at 10 µM; active compounds read high
row,Structure (SMILES),inhibition
1,CC1(C)OC(=O)C2=C(C[C@@H](C3CC3)O[C@H]2CCc2cccc(Cl)c2)O1,-0.44%
2,COc1ccc(OC)c(C(=O)c2coc3ccc(O)c(CN4CCOCC4)c23)c1,28.4%
3,CCOC(=O)c1cc(C)sc1NC(=O)C1CCC1,13.5%
4,COCCCNc1nc2ccccc2nc1NS(=O)(=O)c1ccc(F)cc1,19.1%
5,O=S(=O)(Nc1ccc(O)c2ccccc12)c1ccc(OC(F)(F)F)cc1,84.1% (active)
6,O=C(NCCOc1ccccc1)c1ccccc1,54.9% (active)
7,C/C(=N/OC(=O)c1cccc(C(F)(F)F)c1)c1cnccn1,-1.14%
8,N#Cc1c(-c2cccs2)nc(SCC(=O)c2ccc(Br)cc2)[nH]c1=O,-12.4%
9,CCN(CC)CCN(C)C(c1ccnc2ccccc12)c1nnnn1-c1ccc2c(c1)OCCO2 (stereo unspecified),29.9%
10,O=C(COC(=O)C1CCN(S(=O)(=O)c2ccc3c(c2)OCCO3)CC1)Nc1ccccc1OC(F)F,-22.5%
11,O=C(NC1CCCC1)C1c2ccccc2OCC(=O)N1CC(F)(F)F (stereo unspecified),1.42%
12,CC1(NC(=O)CCS(=O)(=O)c2ccc(Cl)cc2)CCS(=O)(=O)C1 (stereo unspecified),17.8%
13,COc1ccccc1OCCNc1cc(N2CCOCC2)ccc1[N+](=O)[O-],-47.4%
14,O=C(NC1CCCC1)C1c2ccccc2OCC(=O)N1Cc1ccccc1 (stereo unspecified),2.4%
15,CCOC(=O)/C(=C\c1ccc([N+](=O)[O-])cc1)C(=O)c1cc(C(C)=O)c(Nc2ccccc2)s1,104% (active)
16,Cc1cc(C)nc(S/C=C/C(=O)c2ccccc2)n1,93.2% (active)
17,N#Cc1ccc(-c2ccc3nccn3c2)cc1,-15.9%
18,Cc1ccc(Cc2c(-c3ccc(Cl)cc3)nc3c4ccccc4ccn23)cc1,22%
19,CCOC(=O)[C@]12CCC=C1N(Cc1ccco1)C(=O)[C@H](CC(=O)N1CCSCC1)C2,13.3%
20,C[C@H](CO)N1C[C@H](C)[C@H](CN(C)C(=O)Nc2ccc(C(F)(F)F)cc2)Oc2c(NC(=O)c3ccncc3)cccc2C1=O,7.86%
21,Oc1c(CN2CCN(c3ccc(F)cc3)CC2)cc(Cl)c2cccnc12,104% (active)

row,Structure (SMILES),inhibition
1,Cc1cc(CNC(=O)C2CCC(=O)N(CCc3ccc(Cl)cc3)C2)no1 (stereo unspecified),0.87%
2,O=C(NCC(=O)N1CCN(c2ccccc2F)CC1)c1cccs1,-8.04%
3,COc1ccc(C2(C)ON(c3ccccc3C(F)(F)F)C2=O)cc1 (stereo unspecified),-8.35%
4,CCc1ccc([C@@H]2CC(=O)[C@@H]3CN(S(=O)(=O)c4ccc(C)cc4)[C@H](c4ccc(Cl)cc4)C[C@@H]3N2S(=O)(=O)c2ccc(C)cc2)cc1,-18.3%
5,COc1cc(C(O)c2nc(-c3cccc(C(=O)O)c3)cs2)ccc1F (stereo unspecified),-19.5%
6,CCN(CC(=O)Nc1ccccc1C(F)(F)F)C(=O)C1CCN(C(=O)Nc2ccccc2)CC1,4.09%
7,CC1(C(=O)NS(=O)(=O)c2ccc(C#N)cc2)CCN1C(=O)CC1CCCC1 (stereo unspecified),1.67%
8,O=[N+]([O-])c1ccc(CN2CC(N3CCC(c4ccccc4)CC3)CS2(=O)=O)cc1 (stereo unspecified),-12.9%
9,FC(F)(F)c1ccc2nnc(-c3c(Cl)cccc3Cl)n2c1,0.93%
10,COc1ccc2nc(-c3ccccn3)ccc2c1,61.3% (active)
11,COc1ccc(C(=O)n2nc(-c3ccc(Cl)cc3)nc2N)cc1OC,64.1% (active)
12,Cn1cnc2c1c(=O)n(Cc1c(Cl)cccc1Cl)c(=O)n2C,-7.11%
13,C[C@H](CO)N1C[C@H](C)[C@H](CN(C)C(=O)Nc2ccc3c(c2)OCO3)Oc2ncc(Br)cc2C1=O,-2.28%
14,O=S1(=O)CC(N2CCN(CCO)CC2)CN1Cc1cn(Cc2cccc(Cl)c2)nn1 (stereo unspecified),13.2%
15,CCOc1cccc(/C=C/c2ccc3ccccc3n2)c1OC(C)=O,60% (active)
16,COc1ccccc1C(=O)NC(=S)Nc1ccccc1N1CCCCC1,53.6% (active)
17,CCN(c1ccccc1)S(=O)(=O)c1cc2c(cc1C)n(C)c(=O)c(=O)n2C,-4.66%
18,O=C(NCc1cccnc1)c1ccc2nc([C@@H]3O[C@H](CO)[C@H](O)[C@H](O)[C@H]3O)[nH]c2c1,13.3%
19,CC1(C(=O)Nc2ccc3c(c2)OCCO3)CCN1C(=O)Cc1cc(F)ccc1F (stereo unspecified),-3.09%
20,O=C(NCCc1ccccn1)c1ccc(COc2ccccc2)o1,-2.18%
21,CCCc1nc2scc(-c3ccc(C)cc3)c2c(=O)n1N,17.3%

row,Structure (SMILES),inhibition
1,CCCCN1Cc2c(nc3cc(-c4ccccc4)[nH]n3c2=O)C1=O,1.25%
2,COc1cccc(-c2cnc3c(NC(C)=O)cc(-c4cccc(NC(C)=O)c4)cn23)c1,-0.58%
3,CCNc1nc(N)nc(-c2cc(Cl)ccc2OC)n1,-2.01%
4,COCc1c(N)c(C)nc(Cl)c1C#N,12.4%
5,CC(C(=O)O)n1cnc2sc3c(c2c1=O)CCCC3 (stereo unspecified),-20.1%
6,Cc1ccc2nc(-c3ccc(NC(=O)c4cccnc4)cc3)oc2c1,71.4% (active)
7,CCN1CCN(C(=O)CCN2C(=O)c3ccccc3C2=O)CC1,-7.32%
8,O=C(CN1C(=O)/C(=C/c2ccccc2F)Sc2ccccc21)NCc1cccnc1,52.7% (active)
9,Cc1sc(NC(=S)NC(=O)c2cccs2)nc1-c1ccc(CC(C)C)cc1,-5.35%
10,CCOC(=O)C1CCCN(C(=O)C2CCN(S(=O)(=O)c3ccc(Cl)c(C(F)(F)F)c3)CC2)C1 (stereo unspecified),-2.02%
11,C=CCN1CCN(C(=O)CCCc2ccccc2)CC1,86.5% (active)
12,Cc1nn(Cc2ccc(F)cc2)c(C)c1NC(=O)c1noc2c1CCc1ccccc1-2,60.1% (active)
13,O=C1OCCOC2CCCc3oc(-c4ccccc4)c1c32 (stereo unspecified),16.6%
14,CC(Oc1ccc(F)cc1)C(=O)Nc1ccccc1C(=O)NC1CC1 (stereo unspecified),8.99%
15,COC(=O)c1ccc(OC(=O)c2nn(C)cc2Cl)c(OC)c1,-9.75%
16,COc1cc(C#Cc2ccc3cc(CCCO)oc(=O)c3c2)cc(OC)c1,18.9%
17,COc1ccc(Sc2ccc(NC(=O)c3cccc(Cl)c3)cc2C#N)cc1,26.3%
18,Cc1ccc(S(=O)(=O)N(C)c2ccc(OCC(=O)OCC(=O)N(CC#N)c3ccccc3)cc2)cc1,-12%
19,COc1cc([N+](=O)[O-])ccc1NC(=S)N1CCN(c2ccccn2)CC1,-16.1%

# — PubChem BioAssay AID1159606 (Sanford-Burnham Center for Chemical Genomics, 2016)
